From PubChem BioAssay
BAZ2B inh = qHTS Assay for Inhibitors of BAZ2B; Bromodomain adjacent to zinc finger domain protein 2B (Homo sapiens), Q9UIF8; AlphaScreen BAZ2B-H3K14Ac peptide displacement; Potency, µM (doses to about 114 µM), hits mostly inhibitors; 360,000 compounds, 4.4% hits; also: nearly all actives have a fitted effect of over 60% in size
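AlphaScreen luminescence quantifies BAZ2B engagement of H3K14Ac peptide; the protein and biotinylated peptide are both at 50 nM final, buffer PBS pH 7.4 with 0.01% Tween-20, all steps at room temperature.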
TDP1 inh = qHTS Assay for Inhibitors of Tyrosyl-DNA Phosphodiesterase (TDP1); recombinant TDP1, AlphaScreen DNA substrate cleavage; Potency, µM (titrated, usually from 130 µM), hits mostly inhibitors; 350,000 compounds, 0.28% hits; also: nearly all actives have a fitted effect of over 40% in size
Target sequence (Q9NUW8 whole entry, looked up): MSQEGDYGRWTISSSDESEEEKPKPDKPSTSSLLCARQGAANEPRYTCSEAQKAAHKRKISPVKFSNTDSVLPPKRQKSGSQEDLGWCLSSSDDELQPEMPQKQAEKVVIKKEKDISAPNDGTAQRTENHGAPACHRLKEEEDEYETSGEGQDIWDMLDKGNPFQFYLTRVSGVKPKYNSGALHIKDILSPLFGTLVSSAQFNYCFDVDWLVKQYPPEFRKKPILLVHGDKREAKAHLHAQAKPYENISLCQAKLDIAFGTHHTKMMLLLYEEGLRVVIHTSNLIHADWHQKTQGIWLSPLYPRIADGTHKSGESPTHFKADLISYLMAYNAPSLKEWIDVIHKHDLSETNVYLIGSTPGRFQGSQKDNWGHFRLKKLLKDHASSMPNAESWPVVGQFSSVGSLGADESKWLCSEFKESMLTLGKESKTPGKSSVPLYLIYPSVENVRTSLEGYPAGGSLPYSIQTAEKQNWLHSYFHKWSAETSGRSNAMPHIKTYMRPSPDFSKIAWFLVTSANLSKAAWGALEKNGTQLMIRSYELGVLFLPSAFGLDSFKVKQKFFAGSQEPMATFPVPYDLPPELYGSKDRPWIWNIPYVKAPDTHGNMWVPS
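E. coli-derived human Tdp1, 1 nM final. Cpd preinc 15 min RT; substrate 15 nM final, 5 min RT; AS bead mix 10 ug/ml final, 10 min RT. Signal loss = tyrosine-FITC cleavage. No-enzyme wells = max signal.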
JMJD2A Tudor = qHTS Assay for Inhibitors of JMJD2A-Tudor Domain; AlphaScreen JMJD2A-Tudor / H3K4me3 peptide binding; 390,000 compounds, 4.4% hits; Lysine-specific demethylase 4A (Homo sapiens), O75164; Potency, µM (highest dose often 114 µM), actives largely listed as inhibitors; also: nearly all actives have a fitted effect of over 50% in size
G9a inh = qHTS Assay for Inhibitors of Histone Lysine Methyltransferase G9a; G9a H3K9 monomethylation, AlphaScreen, 2 h; Potency, µM (series often up to 102 µM), usual class: inhibitors; 350,000 compounds, 8.8% hits; AID 504332, 2011; also: nearly all actives have a fitted effect of over 75% in size
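G9a (20 nM) preincubated 15 min RT with compounds, then 500 nM biotinylated H3K9 peptide and 20 uM SAM added; 2 h RT reaction. Monomethyl-H3K9 product detected by AlphaScreen with anti-H3K9me1 antibody, streptavidin donor and anti-rabbit IgG acceptor beads.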
HP1b chromo inh = HTS for Inhibitors of HP1-beta Chromodomain Interactions with Methylated Histone Tails | AID 540317, 2011 | 390,000 compounds, 0.56% hits | Potency, µM (series often up to 114 µM), actives largely listed as inhibitors | AlphaScreen HP1-beta / biotin-H3K9me3 peptide binding | Chromobox protein homolog 1 (Homo sapiens), P83916; also: nearly all actives have a fitted effect of over 70% in size
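HP1-beta protein (50 nM final) preincubated 30 min at room temperature with biotinylated H3(1-18)K9me3 peptide (50 nM) in PBS pH 7.4, 0.01% Tween-20, then compound added for 30 min. AlphaScreen streptavidin donor/nickel chelate acceptor beads (10 ug/mL final), 30 min dark, luminescence read.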
Sfp inh = qHTS Assay for Inhibitors of Bacillus subtilis Sfp phosphopantetheinyl transferase (PPTase); 4'-phosphopantetheinyl transferase ffp (Bacillus subtilis), Q9F4F7; Potency, µM, usual class: inhibitors; Biochemical Sfp PPTase activity, qHTS; 310,000 compounds, 3.5% hits;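 also: the enzyme is Sfp with the accession as filed and its product quenches rhodamine fluorescence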
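Compounds were incubated with enzyme (final 15 nM) for 15 min at room temperature before substrate addition started the reaction. Fluorescence at 525 nm excitation, 598 nm emission was recorded immediately and after 30 minutes.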
Numbers stand for hits; [ ] = remark or other dose. In the library only some 12% were active in any assay of this set; here they are far more common. Calls follow the shape of the dose curve; as a rule, active = well fitted curve in the direction sought with a large enough effect; inconclusive = small, poorly fitted or top-dose-only effect, or another doubt; inactive = no such curve, though single readings can be large; an effect the other way counts as inactive or inconclusive.

For O=C(Nc1nc(-c2ccco2)c(-c2ccco2)s1)c1ccc(F)cc1F the results were BAZ2B inh 40µM, TDP1 inh inactive, JMJD2A Tudor inconclusive, G9a inh 10µM and HP1b chromo inh inconclusive.
Screening Cc1ccccc1OCCC(=O)N1CCN(S(=O)(=O)c2ccc(Br)cc2)CC1 returned BAZ2B inh inactive, TDP1 inh inactive[0.505 µM], JMJD2A Tudor inactive, G9a inh inconclusive and HP1b chromo inh inactive.
CCCOc1ccc(NC(=O)CC2C(=O)N(c3ccccc3)C(=O)N2CCC(C)C)cc1 (centres undefined) was read as BAZ2B inh inactive, TDP1 inh inactive, JMJD2A Tudor inactive, G9a inh inactive and HP1b chromo inh inactive.
`Cn1c(=O)nc2n(-c3ccc(Cl)c(Cl)c3)c3cc(Cl)ccc3cc-2c1=O` gave TDP1 inh inactive, JMJD2A Tudor inactive, G9a inh inactive and HP1b chromo inh inactive.
N#Cc1c(/N=C/c2cccs2)sc2c1CCCCC2 was read as BAZ2B inh 8.9µM, TDP1 inh inactive, JMJD2A Tudor 40µM, G9a inh 14µM, HP1b chromo inh inconclusive and Sfp inh inactive.
Screening CCNc1nc(-c2ccc(OC(F)F)cc2)c(C)s1 returned BAZ2B inh inactive, TDP1 inh inactive, JMJD2A Tudor inactive, G9a inh 40µM, HP1b chromo inh inactive and Sfp inh inconclusive.
`O=C(CSc1nc2ccccc2o1)NC(=O)NCc1ccco1` gave BAZ2B inh inconclusive, TDP1 inh inactive, JMJD2A Tudor inconclusive, G9a inh inactive[12.7 µM], HP1b chromo inh inactive and Sfp inh inactive.
Screening Cn1c(N=Nc2ccccc2)nc2ccccc21 returned BAZ2B inh 50.1µM, TDP1 inh inactive, JMJD2A Tudor inconclusive, G9a inh inconclusive, HP1b chromo inh inconclusive and Sfp inh inconclusive.
`O=C(O)c1cccc(Nc2ccc([N+](=O)[O-])c3nonc23)c1` gave BAZ2B inh inconclusive, JMJD2A Tudor inactive, G9a inh 71µM, HP1b chromo inh inconclusive and Sfp inh inactive.
For COc1c(O)c(O)c2oc(-c3ccccc3)cc(=O)c2c1OC the results were BAZ2B inh inconclusive, TDP1 inh inactive, JMJD2A Tudor inconclusive, G9a inh inactive[12.7 µM], HP1b chromo inh inactive and Sfp inh 3.2µM.
O=C(O)c1c2ccccc2cc2ccccc12 was read as TDP1 inh inactive and Sfp inh inactive.
O=C(COc1ccccc1)Nc1nn[nH]n1 was read as BAZ2B inh 79.4µM, TDP1 inh inactive, JMJD2A Tudor 79.4µM, G9a inh inconclusive, HP1b chromo inh inactive and Sfp inh inactive.
Screening CN(C)CCNc1oc(COc2ccc(-c3ccccc3)cc2)nc1C#N returned BAZ2B inh inconclusive, TDP1 inh inactive, JMJD2A Tudor inconclusive, G9a inh 45µM, HP1b chromo inh inactive and Sfp inh inactive.
